These results are taken from PubChem BioAssay (NCATS).

Assay in all cases: qHTS profiling for inhibitors of Plasmodium falciparum proliferation (AID 504749); note: nearly all actives have a fitted effect of over 60% in size
Details in all cases: P. falciparum in erythrocytes, SYBR Green DNA, 72 h; series mostly up to 28.7 µM

One experiment deals with PAD. The method, boiled down: (§1)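 Infected RBCs, 0.3% parasitemia/2.5% Hct final; cpd 72 h, 37 C, 5% CO2; lysis buffer with saponin/triton/SYBR Green I, o/n RT dark; FI 485/535; norm. to artemisinin (0.29 uM) and DMSO.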
In a further experiment the test system is PC15. The gist of the method:
as §1

The next experiment deals with PC26. The method, boiled down: as §1
The next experiment concerns PC49. The gist of the method:
as §1

The subject of the next experiment is SC27B. The method, boiled down: as §1
The next experiment concerns TAB109. The method, boiled down: as §1
The subject of a further experiment is TAB113. The gist of the method: as §1
For the next experiment, the system named is TAB165. The gist of the method:
as §1

The subject of a further experiment is W2. The gist of the method: as §1

Each structure is given as a SMILES string. Results filed as inconclusive are left out. Calls of active or inactive are those of the source. Calls come from the whole dose curve; as a rule, active = well fitted inhibition curve with a large enough effect; inconclusive = small, poorly fitted or top-dose-only effect; inactive = flat fitted curve, though single readings scatter.
Potency is the fitted concentration of half-maximal effect.

As for `O=C1[O][Bi][O]c2ccccc21`, the Potency result in the experiment with PAD, in the experiment on PC15, in the experiment on PC26, in the experiment on PC49, in the experiment with SC27B and with TAB109 was “inactive” in each case. For the same molecule, the Potency result with TAB113, in the experiment on TAB165 and in the experiment on W2 was “inactive” each time.
Consider `O=C(/C=C/c1cccc(F)c1)NC1CC1`, for which the Potency result with PAD, in the experiment on PC15, in the experiment with PC26, in the experiment on PC49, in the experiment on SC27B and in the experiment with TAB109 was “inactive” throughout. Further, the Potency result in the experiment on TAB113, in the experiment with TAB165 and with W2 was “inactive” throughout.
Take `NCCN`: the Potency result in the experiment on PAD, in the experiment with PC15, in the experiment on PC26, with PC49, in the experiment on SC27B and with TAB109 was “inactive” in each case. Besides, the Potency entry in the experiment with TAB113, in the experiment with TAB165 and in the experiment on W2 was “inactive” throughout.
For the molecule `Oc1ccc(Cl)c2c1CCC2`, the Potency result in the experiment with PAD, in the experiment with PC15, in the experiment with PC26, in the experiment on PC49, in the experiment on SC27B and in the experiment on TAB109 was “inactive” in each case. Besides, the Potency entry with TAB113, in the experiment on TAB165 and with W2 was “inactive” throughout.
As to `O=C1c2ccccc2CN2C(=O)c3ccccc3CN12`, the Potency entry in the experiment with PAD, in the experiment with PC15, in the experiment with PC26, in the experiment with PC49, with SC27B and in the experiment with TAB109 was “inactive” throughout. Moreover, the Potency entry in the experiment on TAB113, in the experiment on TAB165 and in the experiment on W2 was “inactive” in each case.
For the molecule `N[C@H](CC(=O)O)C(=O)O`, the Potency result in the experiment with PAD, in the experiment with PC15, in the experiment with PC26, in the experiment on PC49, in the experiment on SC27B and in the experiment with TAB109 was “inactive” throughout. Moreover, the Potency result in the experiment on TAB113, in the experiment on TAB165 and in the experiment with W2 was “inactive” in each case.
`C[Se]CC[C@H](N)C(=O)O`: the Potency entry with PAD, in the experiment with PC15, in the experiment with PC26, with PC49, in the experiment on SC27B and with TAB109 was “inactive” each time. For the same molecule, the Potency entry in the experiment on TAB113, with TAB165 and with W2 was “inactive” throughout.
In the case of `OC[C@H]1O[C@@](CO)(O[C@H]2O[C@H](CO)[C@@H](O)[C@H](O)[C@H]2O)[C@@H](O)[C@@H]1O`, the Potency entry in the experiment with PAD, in the experiment with PC15, in the experiment with PC26, in the experiment on PC49, in the experiment with SC27B and in the experiment with TAB109 was “inactive” in each case. Besides, the Potency entry with TAB113, in the experiment on TAB165 and with W2 was “inactive” throughout.
With `COc1cc(NCCCC(C)N)c2ncccc2c1` (stereo not given), the Potency in the experiment on PAD is 398 nM (active); with PC15 it was 3.55 µM (active); in the experiment on PC26, 1.69 µM (active); in the experiment on SC27B, 11.2 µM (active); with TAB109, 4.47 µM (active); with TAB113 it was 8.91 µM (active). In addition, the Potency is 2.24 µM (active) with TAB165 and 1.51 µM (active) in the experiment on W2. The Potency result in the experiment on PC49 was “inactive”.
In the case of `COC(=O)C(CN)c1c[nH]c2ccc(OC)cc12` (stereo not given), the Potency result in the experiment on PAD, with PC15, in the experiment on PC26, with PC49, in the experiment with SC27B and in the experiment on TAB109 was “inactive” throughout. For the same molecule, the Potency entry with TAB113, in the experiment with TAB165 and in the experiment on W2 was “inactive” throughout.
For `O=S(=O)(O)CCCS(=O)(=O)O`, the Potency result with PAD, in the experiment with PC15, with PC26, in the experiment on PC49, in the experiment on SC27B and in the experiment with TAB109 was “inactive” throughout. For the same molecule, the Potency entry with TAB113, in the experiment on TAB165 and in the experiment on W2 was “inactive” in each case.
For the molecule `CC(=O)Nc1ccc(OC(=O)c2ccccc2O)cc1`, the Potency entry with PAD, in the experiment on PC15, with PC26, in the experiment on PC49, with SC27B and in the experiment on TAB109 was “inactive” in each case. Besides, the Potency result in the experiment on TAB113, in the experiment on TAB165 and in the experiment with W2 was “inactive” each time.
`O=C(O)/C=C/C(=O)Nc1ccc(S(=O)(=O)Nc2nccs2)cc1`: the Potency entry in the experiment with PAD, in the experiment on PC15, with PC26, in the experiment with PC49, with SC27B and in the experiment on TAB109 was “inactive” throughout. Also, the Potency entry in the experiment on TAB113, in the experiment on TAB165 and in the experiment on W2 was “inactive” in each case.
As for `CO[C@H]1C[C@@H]2CC[C@@H](C)[C@@](O)(O2)C(=O)C(=O)N2CCCC[C@H]2C(=O)O[C@H]([C@H](C)C[C@@H]2CC[C@@H](OC(=O)C(C)(CO)CO)[C@H](OC)C2)CC(=O)[C@H](C)/C=C(\C)[C@@H](O)[C@@H](OC)C(=O)[C@H](C)C[C@H](C)/C=C/C=C/C=C/1C`, the Potency result with PAD, with PC15, with PC26, in the experiment on PC49, in the experiment on SC27B and in the experiment on TAB109 was “inactive” in each case. Moreover, the Potency entry in the experiment on TAB113, with TAB165 and in the experiment with W2 was “inactive” in each case.
In the case of `CCCCCCCCCCCCCCCCCC(=O)OCC(C)O` (stereo not given), the Potency result with PAD, in the experiment with PC15, in the experiment with PC26, with PC49, with SC27B and in the experiment with TAB109 was “inactive” in each case. The Potency entry with TAB113, in the experiment on TAB165 and with W2 was “inactive” each time.
As for `ClC(Cl)Cl`, the Potency result with PAD, with PC15, in the experiment with PC26, with PC49, in the experiment on SC27B and in the experiment with TAB109 was “inactive” each time. For the same molecule, the Potency entry with TAB113, in the experiment with TAB165 and in the experiment on W2 was “inactive” in each case.
Consider `CCC(C(=O)NC(N)=O)c1ccccc1` (stereo not given), for which the Potency entry in the experiment with PAD, in the experiment on PC15, in the experiment with PC26, in the experiment with PC49, in the experiment on SC27B and with TAB109 was “inactive” throughout. Moreover, the Potency result in the experiment on TAB113, in the experiment with TAB165 and in the experiment on W2 was “inactive” in each case.
Turning to `O=C(O)COc1ccccc1/C=N/NC(=O)c1ccncc1`, the Potency result in the experiment on PAD, in the experiment on PC15, in the experiment on PC26, in the experiment on PC49, with SC27B and in the experiment on TAB109 was “inactive” throughout. For the same molecule, the Potency entry in the experiment with TAB113, in the experiment on TAB165 and in the experiment on W2 was “inactive” throughout.
Turning to `CC(C)OC(=O)Nc1ccc2nc(-c3cscn3)[nH]c2c1`, the Potency result in the experiment on PAD, with PC15, in the experiment with PC26, with PC49, in the experiment on SC27B and in the experiment on TAB109 was “inactive” each time. The Potency entry in the experiment with TAB113, in the experiment on TAB165 and in the experiment on W2 was “inactive” throughout.
With `CCCCC(CC)CCC(CC(C)C)OS(=O)(=O)O` (stereo not given), the Potency result in the experiment with PAD, with PC15, in the experiment with PC26, in the experiment on PC49, in the experiment on SC27B and in the experiment with TAB109 was “inactive” each time. Moreover, the Potency entry in the experiment on TAB113, in the experiment with TAB165 and in the experiment on W2 was “inactive” in each case.
Consider `CN=C1C=CC(=C(c2ccc(N(C)C)cc2)c2ccc(N(C)C)cc2)C=C1`, for which the Potency in the experiment on PAD was 1000 nM (active); in the experiment with PC15 it was 1 µM (active); in the experiment on PC26, 1.69 µM (active); in the experiment with PC49, 1.41 µM (active); in the experiment on SC27B it was 1 µM (active); with TAB109, 0.891 µM (active). Besides, the figures for the Potency in the experiment on TAB113, in the experiment on TAB165 and in the experiment with W2 were 0.891 µM (active), 0.891 µM (active) and 0.151 µM (active), respectively.
Consider `CC1CC(OC(=O)C(O)c2ccccc2)CC(C)(C)C1` (stereo not given), for which the Potency entry in the experiment with PAD, in the experiment with PC15, with PC26, in the experiment with PC49, in the experiment with SC27B and in the experiment with TAB109 was “inactive” throughout. The Potency entry in the experiment on TAB113, in the experiment with TAB165 and in the experiment on W2 was “inactive” in each case.
`O=C1CCC(=O)N1CO`: the Potency result in the experiment with PAD, in the experiment with PC15, in the experiment on PC26, in the experiment with PC49, in the experiment on SC27B and with TAB109 was “inactive” throughout. The Potency entry in the experiment on TAB113, in the experiment with TAB165 and in the experiment on W2 was “inactive” throughout.
On to `Cc1ncc[nH]1`, for which the Potency entry in the experiment with PAD, with PC15, in the experiment on PC26, in the experiment with PC49, in the experiment on SC27B and in the experiment with TAB109 was “inactive” each time. Besides, the Potency entry in the experiment with TAB113, with TAB165 and in the experiment on W2 was “inactive” in each case.
For `FC(F)(F)COCC(F)(F)F`, the Potency entry with PAD, in the experiment with PC15, in the experiment with PC26, with PC49, with SC27B and in the experiment on TAB109 was “inactive” throughout. Besides, the Potency entry in the experiment with TAB113, in the experiment on TAB165 and with W2 was “inactive” throughout.
